# Results taken from PubChem BioAssay AID2314 (National Center for Advancing Translational Sciences (NCATS), 2010).
# Among all 300,000 compounds or so, about 37,000 (12%) were called active. For the sample, actives were picked, then their nearest neighbours and some compounds at random. Unmarked numbers belong to inactive results. Cut-off read from the data, not from the text of the source: active = max response mostly above about 13% (no sharp cut-off); inactive = mostly below about 14%.
# Test: Cycloheximide Counterscreen for Small Molecule Inhibitors of Shiga Toxin; note: read at 38.3 µM for the half of the compounds with a filed dose; 0% is about no effect
# Settings: cell reporter, cycloheximide protein synthesis inhibition counterscreen; hits give high values
row,SMILES,max response
1,CCN(CC)c1ccc(C(=O)OCC(=O)c2ccco2)cc1,7.36%
2,CCC(C)N1C(=O)S/C(=C/c2ccc(Sc3nc4ccccc4[nH]3)o2)C1=O (stereo not drawn),8.57%
3,CCOc1ccc(/C=N\NC(=O)c2c(C)nc3cc(C)ccn23)cc1,0.972%
4,Cc1ccc(N(CC(=O)NCC2CCCO2)C(=O)CNS(=O)(=O)c2ccc(Cl)cc2)cc1 (stereo not drawn),-3.88%
5,O=C(/C=C/c1ccccc1)c1ccccc1O,29.3% (active)
6,O=C(NC1CCCC1)c1cc(-c2ccccc2)on1,30.6% (active)
7,CCOCc1nnc(NC(=O)CSc2ccc(C)cc2)s1,-1.61%
8,Brc1ccc2nc(N3CCCC3)sc2c1,38.8% (active)
9,COc1ccc(SCc2noc(C(=O)NCC3CCCO3)c2C(=O)O)cc1 (stereo not drawn),-3.22%
10,Cn1cccc1C(=O)NC(=O)COC(=O)Cc1coc2ccc3ccccc3c12,4.33%
11,Cc1ccc(S(=O)(=O)N(C)CC(=O)OCC(=O)Nc2ccccc2)cc1,3.68%
12,Cc1c(C(=O)N(C)CCc2cnn(C)c2)oc2c(F)cccc12,-2.99%
13,O=C(Cn1nc(Cc2cccnc2)c2ccccc2c1=O)NCC1COc2ccccc2O1 (stereo not drawn),-4.83%
14,Cn1c(SCC(=O)N2CCCCC2)nc2c(c1=O)SCC2,9.54%
15,CCOC(=O)c1c(CN(C)C)n(-c2ccccc2)c2cc(Br)c(O)cc12,-1.63%
16,CCC(CC)c1nnc(NC(=O)C2CCN(C(=O)c3ccco3)CC2)s1,-2.36%
17,COc1cc2c(cc1OC)CC1(CCCCC1)N=C2,-2.87%
18,COc1ccc2c(c1)CCc1c(C(=O)N3CCc4ccccc4C3)noc1-2,30.1% (active)
19,O=c1c2ccccc2nc(N/N=C/c2ccccc2)n1O,11.3%
20,CC(C)(C)c1ccc(SCCc2ccncc2)cc1,12.3% (active)
21,O=C(N/N=C\c1cccnc1)c1cc(-c2ccccc2)nc2c(Cl)cccc12,-2.05%
22,CN(C)c1ccnc2sc(C(=O)c3ccccc3)c(N)c12,57.9% (active)

row,SMILES,max response
1,Cc1cccc(NC(=S)NCCN(C2CCCCC2)C2CCCC2)c1,-7.35%
2,CC1(C)COC(c2cccn2Cc2ccccc2Cl)=N1,2.16%
3,Cc1cccc(C)c1-n1c(C)cc(/C=C2\C(=O)NN(c3ccccc3)C2=O)c1C,-1.17%
4,Cc1ccc(-c2nc(C)sc2CC(=O)OCC(=O)Nc2c(F)cccc2F)cc1,1.62%
5,NS(=O)(=O)c1ccc(NC(=S)Nc2ccc(Br)c(Cl)c2)cc1,-1.56%
6,COCC(C)n1c(C)cc(C(=O)COc2ccc(C)nc2[N+](=O)[O-])c1C (stereo not drawn),8.12%
7,CC(C)(C)c1cc2cccnc2n1Cc1cccc(F)c1,-4.56%
8,O=C(N/N=C\c1cc(Br)c(Br)o1)C1COc2ccccc2O1 (stereo not drawn),9.2%
9,O=C(N/N=C/c1cc([N+](=O)[O-])ccc1O)/C(=C\c1cccs1)NC(=O)c1ccccc1,-1.19%
10,CC(=O)Nc1ccc(NC(=S)NC(=O)/C=C/c2ccccc2)cc1,4.54%
11,Cc1csc(NC(=S)Nc2cccc(Cl)c2)n1,41.1% (active)
12,Cc1ccc(C)c(N2CCN(C(=O)CCCCCn3c(=S)[nH]c4ccc(N5CCOCC5)cc4c3=O)CC2)c1,9.94%
13,COc1ccc(Nc2cc(=O)oc3ccccc23)cc1,-1.7%
14,O=C(NC1CC1)C1=C[C@H](c2c[nH]c3ccccc23)C[C@H](OCc2ccc(CO)cc2)O1,16.2% (active)
15,CC1CCN(C(=O)C2CCN(S(=O)(=O)N3CCC4(CC3)OCCO4)CC2)CC1,5.25%
16,CCOc1cccc(/C=N/NC(=S)NCCN2CCOCC2)c1O,9.08%
17,CCCc1c(C(=O)N/N=C(\C)CCc2ccc(OC)cc2)nnn1-c1nonc1N,11%
18,CC(C)OC(=O)c1sc2nc3c(cc2c1N)C(=O)CCC3,19.5% (active)
19,CCOc1ccc(NC(=S)N2CCCCCC2)cc1,26.7%
20,CCC(C)(C)NC(=O)C(c1ccc(O)cc1)N(C(=O)Cn1nnc2ccccc21)c1ccc(NC(C)=O)cc1 (stereo not drawn),-2.51%
21,CCCn1c(C(O)c2ccc(OCC)cc2)nc2ccccc21 (stereo not drawn),-3.7%
22,CC1Cc2cc(/C(O)=C3\C(=O)C(=O)N(Cc4cccnc4)C3c3ccccc3F)ccc2O1 (stereo not drawn),-1.92%

row,SMILES,max response
1,Cc1cccc(C)c1OCCN1CCOCC1,0.405%
2,CCCC(=O)Nc1nc2ccc(NC(=O)c3c(F)c(F)c(OC)c(F)c3F)cc2s1,-1.72%
3,CCC1C/C(=C/c2cccs2)C(=O)/C(=C/c2cccs2)C1 (stereo not drawn),-1.72%
4,COc1ccc(/C=N/OCC(=O)N(Cc2ccccc2)c2ccccc2C(=O)O)cc1,-1.3%
5,CC(C)C(C)(C#N)NC(=O)CSc1nc2scc(-c3ccccc3)c2c(=O)[nH]1 (stereo not drawn),-4.09%
6,Cn1ccc(=Nc2ccc(NC(=O)c3ccc(N=c4ccn(C)c5ccc([N+](=O)[O-])cc45)cc3)cc2)cc1,-1.72%
7,COc1ccc(-c2noc(CSc3ccc(C)cc3)n2)cc1,10.3%
8,Cc1ccc(/C=C2\SC(=S)N(CCC(=O)Nc3ccc(O)cc3)C2=O)cc1,0.318%
9,Cc1cc(C(=O)NNC(=O)CCC2CCCCC2)c(C)o1,-7.16%
10,O=C(NC(Cc1c[nH]c2ccccc12)C(=O)N/N=C/c1ccc(Br)cc1)c1cccs1 (stereo not drawn),1.73%
11,COc1ccc(N(C(=O)c2ccc(C)cc2)S(=O)(=O)c2cccs2)cc1,10.9%
12,CCOC(=O)CSc1nnc(CNc2ccc(F)cc2)o1,-0.571%
13,Cc1cc(/C=C2/SC(=O)N(CC(=O)N3CCCC3)C2=O)c(C)n1C,-2.09%
14,CCCc1c(C)nc2c(Br)cccc2c1Cl,-2.12%
15,CCn1c(SCC(=O)NNC(=O)c2ccc(OC)cc2)nnc1C(C)C,-1.89%
16,COc1ccc(NC(=O)C(NC(C)=O)C(=O)NCc2ccccc2Cl)cc1 (stereo not drawn),1.56%
17,O=C(Nc1ccncc1)c1ccc(Cl)c([N+](=O)[O-])c1,-2.17%
18,COc1cccc(/C=C(/CC(=O)Nc2ccc(N3CCOCC3)cc2)c2nc3ccccc3s2)c1,50.5% (active)
19,CO/N=C(\N)c1ccc([N+](=O)[O-])cc1,0.264%
20,CCCCCc1ccc(-c2cn(Cc3ccc4ccccc4c3)nn2)cc1,-2.64%
21,Cc1cc(C(F)F)n2nc(C(=O)Nc3ccc(S(=O)(=O)NC45CC6CC(CC(C6)C4)C5)cc3)nc2n1,-6.02%
22,CCOc1cc(NC(=O)Nc2ccccc2)c(OCC)cc1NC(=O)CC,-3.19%

row,SMILES,max response
1,CCCN1CCC(=O)N(C(CSc2ccc(OC)cc2)Cc2ccccc2)CC1 (stereo not drawn),6.9%
2,CN1C(=O)C2(OCCCO2)c2cc(Cl)ccc21,0.948%
3,C/C(=C\C(=O)c1ccccc1)Nc1cccc(O)c1,29.3% (active)
4,CCCCCN(C(=O)CCC(=O)OCC(=O)NCc1ccc(OC)cc1)c1c(N)n(CCCC)c(=O)[nH]c1=O,-0.685%
5,COC(=O)c1cccc([N+](=O)[O-])c1CS(=O)(=O)c1ccc(C)cc1,1.48%
6,COc1ccc(/C=N/N(C)C2=NS(=O)(=O)c3ccccc32)cc1OC,-4.65%
7,CC(=O)c1cc(CN2CCC(n3nccc3NC(=O)c3ccccc3Cl)CC2)cs1,-1.43%
8,O=C(N/N=C/c1cc2c(cc1Br)OCO2)C1COc2ccccc2O1 (stereo not drawn),52.6% (active)
9,c1ccc2[nH]c(-c3nc4ccccc4[nH]3)nc2c1,33.9% (active)
10,COc1ccc(/C=N/NC(=O)CNC(=O)c2ccc(S(=O)(=O)N3CCCC3)cc2)c(OC)c1,-1.52%
11,Nc1nonc1-n1nnc(C(=O)N/N=C/c2ccc(Cl)cc2)c1-c1ccc2c(c1)OCO2,-1.92%
12,O=c1c2cc([N+](=O)[O-])ccc2nc2n1CCC2,-3.29%
13,C/C(CCC(=O)OC[C@H]1O[C@H](C#Cc2ccccc2)C=C[C@@H]1Oc1ccc(C)cc1)=N\OC[C@@H](O)[C@H]1O[C@@H]2OC(C)(C)O[C@@H]2[C@H]1O,1.29%
14,O=C(CN1CCN(c2ccc(O)cc2)CC1)NC1CCCc2ccccc21 (stereo not drawn),-4.39%
15,COc1cc(C2CC(=O)c3cnc(NC(C)=O)nc3C2)cc(OC)c1OC (stereo not drawn),-4.71%
16,N#Cc1c(N2CCCCC2)nc(N)c2c(N)nc(SCC(=O)O)cc12,-0.559%
17,Cc1cc(=O)[nH]c(N/N=C/c2c(C)nn(-c3ccccc3Cl)c2Cl)n1,10.2% (active)
18,COc1ccc(NC(=O)C(=O)NCC(=O)Nc2cccc(C(F)(F)F)c2)cc1,-1.93%
19,O=C(CSc1ccc(-c2ccc(Br)cc2)nn1)NCC1CCCO1 (stereo not drawn),-3.31%
20,CC(=O)N[C@@H](C)C(=O)N1CCC(n2nccc2NC(=O)CCCc2ccccc2)CC1,24.6% (active)
21,CCc1ccc(NC2Nc3cc(C)nn3S2)cc1 (stereo not drawn),49.2% (active)
22,COc1cccc(CNC(=O)COc2cc(O)c3c(c2)OC(C)(C)CC3=O)c1,6.81%
